Source: PubChem BioAssay (NCATS)
Values without a mark were called inactive. Inconclusive results are not listed. Where a call stands in place of a potency, no number is given. Calls of active or inactive are those of the source. Unless noted, the call rests on the fitted dose curve; in most records, active means well fitted curve in the direction sought with a large enough effect; inconclusive means small, poorly fitted or top-dose-only effect, or another doubt; inactive means no such curve, though single readings can be large; an effect the other way counts as inactive or inconclusive. Numbered stars: 1 amine (or outer) side, 2 acyl side, 3 side chain; on linkers, the order of the positions; unused ones are H or OH. Bridge positions count the residues as written; N and C are the ends. Square brackets hold non-standard residues; d marks the D form. Peptide text beside a SMILES is read from it. I, II: the chains in the order shown. Actinocin(9to1) = Cc1c2oc3c(C)ccc(C(=O)[*:1])c3nc-2c(C(=O)[*:2])c(N)c1=O; NMeV = CN[C@H](C(=O)O)C(C)C; Sar = CNCC(=O)O

Columns and labels:
[1] = target: 3',5'-cyclic-AMP phosphodiesterase 4B (Homo sapiens) (UniProt Q07343); test: qHTS Assay for Inhibitors of PDE-IV (AID 607; active means well fitted activation curve with a large enough effect in the main read-out, with a control signal flat, not every such curve was filed as active)
Sequence of 3',5'-cyclic-AMP phosphodiesterase 4B (Homo sapiens) (Q07343 whole entry, looked up): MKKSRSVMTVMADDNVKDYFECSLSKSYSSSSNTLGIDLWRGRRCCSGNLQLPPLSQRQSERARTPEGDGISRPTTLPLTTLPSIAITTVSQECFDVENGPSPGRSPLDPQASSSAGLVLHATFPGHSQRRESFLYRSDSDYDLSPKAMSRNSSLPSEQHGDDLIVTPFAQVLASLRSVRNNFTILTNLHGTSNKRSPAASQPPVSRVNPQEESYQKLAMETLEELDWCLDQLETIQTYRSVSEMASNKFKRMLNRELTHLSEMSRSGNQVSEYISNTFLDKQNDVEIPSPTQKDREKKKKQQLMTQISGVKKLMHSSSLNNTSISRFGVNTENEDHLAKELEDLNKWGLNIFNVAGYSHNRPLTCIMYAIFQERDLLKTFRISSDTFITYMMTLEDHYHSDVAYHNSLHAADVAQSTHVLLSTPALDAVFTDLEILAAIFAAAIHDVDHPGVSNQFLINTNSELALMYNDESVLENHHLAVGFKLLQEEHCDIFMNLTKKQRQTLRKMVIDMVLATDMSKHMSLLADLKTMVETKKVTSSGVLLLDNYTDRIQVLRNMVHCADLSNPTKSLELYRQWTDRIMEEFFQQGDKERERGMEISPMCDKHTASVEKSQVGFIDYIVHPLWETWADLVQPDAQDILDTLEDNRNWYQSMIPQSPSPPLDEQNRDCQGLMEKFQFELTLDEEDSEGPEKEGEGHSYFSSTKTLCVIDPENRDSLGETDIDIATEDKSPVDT
Outline: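 Live HEK293 cells with a modified cyclic nucleotide-gated (CNG) channel report intracellular cAMP via membrane-potential dye fluorescence (ex 535/em 590 nm). Endogenous PDE-IV was targeted. Compounds were tested at up to 22.9 uM final; RO 20-1724 100 uM served as control.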

[2] = Cell Viability - Mesenchymal (AID 546); conditions: mesenchymal cells viability, qHTS; activity change, negative = cytotoxicity: at 91.7 µM (top of the series);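 further: cells exposed to compound for 40 hours before reading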; further: potency means the concentration at half of the fitted maximal effect
Outline: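 Human kidney mesenchymal cells from normal renal glomeruli, 1000 cells/well, rested 5 hr at 37 °C, then treated 40 hr at 37 °C in complete medium. Cellular ATP read by CellTiter-Glo luminescence; AC50 from Hill-equation fits.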

[3] = Cellular Toxicity (caspase-3) HepG2 (AID 654); further: potency means the concentration at half of the fitted maximal effect;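 on caspase-3 activation: cells exposed to compound for 16 hours before reading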
Outline: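 HepG2 cells (1500/well) in complete medium were treated with compounds for 16 hr at 37 °C. Caspase-3/7 activity was then read as luminescence from peptide-aminoluciferin cleavage. AC50 came from Hill fits, normalized to DMSO and 100 uM tamoxifen.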

[4] = Cellular Toxicity (caspase-3) Jurkat (AID 655);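 further: cells exposed to compound for 16 h at 37 °C before reading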; further: potency means the concentration at half of the fitted maximal effect
Outline: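 qHTS in human Jurkat T-cell leukemia line: 16 hr compound treatment at 37 °C, caspase-3/7 activity measured by Caspase-Glo luminescence. AC50 derived from Hill equation.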

[5] = Cellular Toxicity (caspase-3) SHSY5Y (AID 657)
Outline: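 Readout: caspase-cleaved peptide-aminoluciferin substrate driving luciferase light in SH-SY5Y neuroblastoma cells after 16 h treatment. Response normalized to DMSO and 10 uM staurosporine controls.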

[6] = Cellular Toxicity (caspase-3) BJ (AID 658)
Outline: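 BJ human foreskin fibroblasts, 1000 cells/well, treated 16 hours at 37 °C in complete medium; caspase 3/7 activity by Caspase-Glo luminescence after 1 hr at room temperature. Normalized to DMSO and 10 uM staurosporine; AC50 from Hill fits.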

[7] = Cellular Toxicity (caspase-3) MRC-5 (AID 659); conditions: Potency: caspase-3 activation; further: potency means the concentration at half of the fitted maximal effect
Outline: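 MRC-5 human normal lung fibroblasts, 1500 cells/well, treated 16 h at 37 °C in complete medium. Caspase 3/7 measured by Caspase-Glo luminescence after 1 h at room temperature. Normalized to DMSO and 10 uM staurosporine; AC50 from Hill fit.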

[8] = Cellular Toxicity (caspase-3) Mesangial (AID 660)
Outline: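 Human renal glomerular mesangial cells (1000/well) were treated with compounds for 16 h at 37 °C in complete medium, then caspase 3/7 activity was read by Caspase-Glo luminescence. Data were normalized to DMSO and 100 uM tamoxifen; AC50 from Hill fits.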

[9] = Cellular Toxicity (caspase-3) SK-N-SH (AID 661); further: potency means the concentration at half of the fitted maximal effect
Outline: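 SK-N-SH human neuroblastoma cells (1500/well) were treated with compounds for 16 hr at 37 °C in complete medium; caspase 3/7 activity was read by Caspase-Glo luminescence. AC50 came from Hill fits of data normalized to DMSO and 10 uM staurosporine.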

[10] = Cellular Toxicity (caspase-3) H-4-II-E (AID 663); conditions: Potency: caspase-3 activation; further: potency means the concentration at half of the fitted maximal effect;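 on caspase-3 activation: cells exposed to compound for 16 hr before readout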
Outline: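 Rat hepatoma H-4-II-E cells (1500/well) plated 5 hr, then exposed to compound titrations for 16 hr at 37 °C. Caspase-Glo 3/7 luminescence read after 20 min at RT; data normalized to DMSO and 100 uM tamoxifen, AC50 from Hill fits.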

Row | SMILES | outcome [1] | activity change, negative = cytotoxicity [2] | Potency [3] | Potency [4] | Potency [5] | outcome [6] | Potency [7] | outcome [8] | Potency [9] | Potency [10] | Potency [2]
1 | NCCc1ccn[nH]1 | inactive | – | – | – | – | – | – | – | – | – | –
2 | CCCCCCc1ccc(O)cc1O | – | -9.3% | inactive | inactive | inactive | inactive | inactive | inactive | inactive | inactive | –
3 | CN(C)/N=N/c1nc[nH]c1C(N)=O | – | -2.47% | inactive | inactive | inactive | inactive | inactive | inactive | inactive | inactive | –
4 | CC(=O)Oc1ccc(C(c2ccc(OC(C)=O)cc2)c2ccccn2)cc1 | – | -3.78% | inactive | inactive | inactive | inactive | inactive | inactive | inactive | inactive | –
5 | CCN1CCC[C@H]1CNC(=O)c1c(OC)ccc(Br)c1OC | inactive | – | – | – | – | – | – | – | – | – | –
6 | Oc1ccc(O)cc1 | inactive | -96.1% (active) | inactive | inactive | inactive | inactive | inactive | inactive | inactive | – | –
7 | Oc1c(Cl)cc(Cl)cc1Sc1cc(Cl)cc(Cl)c1O | – | -28.4% | inactive | – | inactive | inactive | inactive | inactive | inactive | inactive | –
8 | CN1CCN(CCCN2c3ccccc3Sc3ccc(S(=O)(=O)N(C)C)cc32)CC1 | inactive | – | – | – | – | – | – | – | – | – | –
9 | C=CCc1ccc(O)c(OC)c1 | – | 5.14% | inactive | inactive | inactive | inactive | inactive | inactive | inactive | inactive | –
10 | O=C1OC(c2ccc(O)cc2)(c2ccc(O)cc2)c2ccccc21 | – | -12.7% | inactive | inactive | inactive | inactive | inactive | inactive | inactive | inactive | –
11 | NC(=NCCCCCCN=C(N)/N=C(\N)Nc1ccc(Cl)cc1)/N=C(\N)Nc1ccc(Cl)cc1 | inactive | – | inactive | inactive | inactive | inactive | inactive | inactive | inactive | inactive | 31.6 µM (active)
12 | C[C@]12CC[C@@H]3c4ccc(O)cc4CC[C@H]3[C@@H]1CC[C@@H]2O | – | -23.1% | inactive | inactive | inactive | inactive | inactive | inactive | inactive | inactive | –
13 | CC(O)(P(=O)(O)O)P(=O)(O)O | inactive | – | – | – | – | – | – | – | – | – | –
14 | O=C1CCC(c2ccc(-n3ccnc3)cc2)=NN1 | inactive | – | – | – | – | – | – | – | – | – | –
15 | C=C(CC)C(=O)c1ccc(OCC(=O)O)c(Cl)c1Cl | inactive | -21.9% | inactive | inactive | inactive | inactive | inactive | inactive | inactive | inactive | –
16 | C[C@@H](CN(C)C)CN1c2ccccc2Sc2ccccc21 | inactive | – | – | – | – | – | – | – | – | – | –
17 | CC(C)(Oc1ccc(Cl)cc1)C(=O)O | inactive | – | – | – | – | – | – | – | – | – | –
18 | CN1[C@@H]2CC[C@H]1CC(OC(=O)c1c[nH]c3ccccc13)C2 (stereo partly specified) | inactive | – | – | – | – | – | – | – | – | – | –
19 | O=c1ccc2ccccc2o1 | – | 4.05% | inactive | inactive | inactive | inactive | inactive | inactive | inactive | inactive | –
20 | Nc1nc2ncc(CNc3ccc(C(=O)N[C@@H](CCC(=O)O)C(=O)O)cc3)nc2c(=O)[nH]1 | inactive | – | – | – | – | – | – | – | – | – | –
21 | CC(=O)O[C@]1(C(C)=O)CC[C@H]2[C@@H]3C[C@H](C)C4=CC(=O)CC[C@]4(C)[C@H]3CC[C@@]21C | – | -6.64% | inactive | – | inactive | inactive | inactive | inactive | inactive | inactive | –
22 | CC(C)(C)CC(C)(C)c1ccc(OCCOCC[N+](C)(C)Cc2ccccc2)cc1 | – | -104% (active) | 50.1 µM (active) | – | inactive | – | 31.6 µM (active) | – | – | – | –
23 | CC(O)C(=O)O (stereo unspecified) | – | -3.83% | inactive | inactive | inactive | inactive | inactive | inactive | inactive | inactive | –
24 | CC/C(=C(/CC)c1ccc(O)cc1)c1ccc(O)cc1 | – | -3% | inactive | inactive | inactive | inactive | inactive | inactive | inactive | inactive | –
25 | O=C(O)CCCCC(=O)O | – | 3.41% | inactive | inactive | inactive | inactive | inactive | inactive | inactive | inactive | –
26 | Cc1c2oc3c(C)ccc(C(=O)N[C@@H]4C(=O)N[C@H](C(C)C)C(=O)N5CCC[C@H]5C(=O)N(C)CC(=O)N(C)[C@@H](C(C)C)C(=O)O[C@@H]4C)c3nc-2c(C(=O)N[C@@H]2C(=O)N[C@H](C(C)C)C(=O)N3CCC[C@H]3C(=O)N(C)CC(=O)N(C)[C@@H](C(C)C)C(=O)O[C@@H]2C)c(N)c1=O (I: T[dV]P[Sar][NMeV] / II: T[dV]P[Sar][NMeV]; ester I:1-I:C, II:1-II:C; linker I:N-II:N via Actinocin(9to1)) | – | -18.7% | inactive | 0.00398 µM (active) | – | inactive | inactive | inactive | 0.0158 µM (active) | 0.126 µM (active) | –
